Assay outcomes (PubChem)
Shown are actives, neighbours in structure and some others; about 5.5% of the full set was active somewhere.
Gal4-VP16 FLuc = VP16 counterscreen qHTS for inhibitors of ROR gamma transcriptional activity; Potency, µM (titrated, usually from 53.6 µM), actives largely listed as inhibitors; 310,000 tested, 3.5% active; AID 2546, 2010; Drosophila S2 Gal4-VP16 UAS-luciferase, luminescence, 20 h;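 also: Gal4-VP16 expression switched on by copper sulfate through the metallothionein promoter; nearly all actives have a fitted effect of over 50% in size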
uPA surface inh = qHTS for Inhibitors of Cell Surface uPA Generation. cell surface uPA generation assay, qHTS. Potency, µM (series often up to 38.3 µM), hits mostly inhibitors. 330,000 tested, 0.31% active; active = well fitted inhibition curve with a large enough effect; inconclusive = small, poorly fitted or top-dose-only effect; inactive = no such curve, though single readings can be large or run the other way; tested in mouse RAW 264.7 cells; also: nearly all actives have a fitted effect of over 55% in size
a7 integrin act = qHTS for Activators of Integrin-Mediated Alleviation for Muscular Dystrophy; Potency, µM (doses to about 38.3 µM), hits mostly activators; 350,000 tested, 0.064% active; AID 624291, 2012; alpha7betagal myoblasts, beta-gal FDG fluorescence, 48 h; also: nearly all actives have a fitted effect of over 60% in size
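alpha7betagal+/- myoblasts (passage 13, 250/well) treated 48 h at 37C with compounds at 1:260 dilution of DMSO stock. Lysed, then beta-galactosidase activity read as FDG fluorescence (ex 480/em 540) after 30 min, with pre-read for autofluorescence.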
BCR signal inh = qHTS Assay to Find Inhibitors of Chronic Active B-Cell Receptor Signaling. ABC-DLBCL IkBa-CBG/CBR reporter, luminescence ratio, 4 h. AID 493014, 2011. 340,000 tested, 0.05% active. Potency, µM (titrated, usually from 46.1 µM), most hits filed as inhibitors; active = well fitted inhibition curve with a large enough effect in the signal ratio, with a control signal flat, not every such curve was filed as active; inconclusive = small, poorly fitted or top-dose-only effect, or effect the other way, or a change in a side signal; the % refers to the signal ratio
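Compounds up to 46 uM were incubated four hours with TMD8 cells whose green CBG68 luciferase is fused to IkappaBalpha; red CBR luminescence normalised the signal, and concentration-effect curves were fitted to fusion, red and ratio data.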
Mito fusion act = qHTS Assay for Small Molecule Inhibitors of Mitochondrial Division or Activators of Mitochondrial Fusion; S. cerevisiae fusion-defective mutant growth rescue, CellTiterGlo 48 h; Potency, µM (doses to about 46.1 µM), actives largely listed as activators; 320,000 tested, 0.23% active; AID 485298, 2010; also: nearly all actives have a fitted effect of over 45% in size
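S. cerevisiae fusion-defective temperature-sensitive mutants (e.g. fzo1-1, mgm1-5) grown 48 h at 37C in YPEG (ethanol/glycerol non-fermentable) medium with 23 nl compound per well; growth rescue read as CellTiterGlo luminescence.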
RORg inh = qHTS for inhibitors of ROR gamma transcriptional activity. Potency, µM (series often up to 53.6 µM), usual class: inhibitors. 310,000 tested, 5.4% active. Nuclear receptor ROR-gamma (Mus musculus), P51450. Drosophila S2 Gal4-RORgamma UAS-luciferase reporter, 20 h; also: nearly all actives have a fitted effect of over 60% in size
Target sequence (P51450 whole entry, looked up, the tested form may be a part): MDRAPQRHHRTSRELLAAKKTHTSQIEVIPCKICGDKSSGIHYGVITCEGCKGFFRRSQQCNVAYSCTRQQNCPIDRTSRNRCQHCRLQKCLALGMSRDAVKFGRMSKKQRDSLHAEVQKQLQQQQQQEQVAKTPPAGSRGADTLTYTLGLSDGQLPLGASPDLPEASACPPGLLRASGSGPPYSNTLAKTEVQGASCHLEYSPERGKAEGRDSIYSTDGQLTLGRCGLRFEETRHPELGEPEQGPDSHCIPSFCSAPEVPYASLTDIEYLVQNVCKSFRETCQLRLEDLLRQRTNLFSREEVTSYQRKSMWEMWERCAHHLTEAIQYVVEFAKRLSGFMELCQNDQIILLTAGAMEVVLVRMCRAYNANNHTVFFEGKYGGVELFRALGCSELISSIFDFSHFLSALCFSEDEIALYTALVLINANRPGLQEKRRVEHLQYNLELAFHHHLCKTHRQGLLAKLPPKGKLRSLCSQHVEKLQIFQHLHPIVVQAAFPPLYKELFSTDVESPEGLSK
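ROR gamma transcriptional activity was tracked as Gal4-UAS luciferase output in stably transfected Drosophila Schneider cells, with compound added 1 hr before 700 uM copper sulfate induction and a 20 hr ambient-temperature incubation.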
Hits are given with their value; . = inactive; ? = inconclusive; / = no result shown; ! = not confirmed by another sample; [ ] = another dose, or the depositor's remark. Unless noted, calls follow the shape of the dose curve; as a rule, active = well fitted curve in the direction sought with a large enough effect; inconclusive = small, poorly fitted or top-dose-only effect, or another doubt; inactive = no such curve, though single readings can be large; an effect the other way counts as inactive or inconclusive.

SMILES	Gal4-VP16 FLuc	uPA surface inh	a7 integrin act	BCR signal inh	Mito fusion act	RORg inh
COC(=O)[C@@H]1CC[C@H](C)[C@@H](c2ccc(C)cc2)N1C(=O)c1ccc(/C=N/O[C@@H](C)CN2CCCCc3nc(C)c(C)cc32)cc1	20µM	/	/	.	?	?
COc1ccccc1C(=O)NNC(=O)c1nn(Cc2ccccc2)c(=O)c2ccccc12	?	.	.	?	.	6.3µM
CCn1cc(C(=O)O)c(=O)c2cc(F)c(N3CCN(C(=S)NC(=O)c4ccc(OC)cc4)CC3)cc21	.	.	.	.	.	?
CC(=O)NCCc1nc2ccccc2n1CCOc1ccccc1	.	.	.	?	.	.
CCN(CC)S(=O)(=O)c1cnccc1N1CCN(c2cccc(Cl)c2)CC1	.	.	.	?	13µM	?
CC1CCc2c(sc(Nc3nc4c(F)cccc4s3)c2C(N)=O)C1 (stereo not given)	5µM	.	.	?	?	5.6µM
Nc1cc([N+](=O)[O-])ccc1O	13µM!	.	.	?	.	.
CC1(C)Cc2c(sc(NC(=O)COc3cccc4ccccc34)c2C#N)C(C)(C)N1	5µM	.	.	?	.	8.9µM
CCOC(=O)c1cnc(-n2nc(C)cc2C)nc1NC(C)c1ccccc1 (stereo not given)	2.2µM	.	.	.	.	1.4µM
COc1ccc(S(=O)(=O)N(C)C)cc1NS(=O)(=O)c1ccc(F)c(F)c1F	13µM	.	.	.	.	4.5µM
CN1Cc2c(N3CCOCC3)nc3sc(C(=O)c4ccc(Br)cc4)c(N)c3c2CC1(C)C	?	.	.	?	.	11µM
S=C(Nc1ccc(Cl)cc1)NC1CC2CCCC(C1)N2C1CC1 (stereo not given)	3.98µM	.	.	?	.	?
O=C1CC(N2CCSCC2)C(=O)N1c1ccccc1 (stereo not given)	.	.	.	.	.	.
COc1ccccc1Oc1ccc2c(c1)C(=O)N(c1cccc3ncccc13)C2=O	10µM	.	.	.	.	?
CCOC(=O)CSc1nc2ccc(NC(=O)CSc3nnnn3Cc3ccccc3)cc2s1	.	.	.	.	.	.
Nc1nn2cc(-c3ccccc3)nc2c2ccccc12	.	.	.	?	.	.
O=C(CSc1nnc2ccc(-c3ccc(F)cc3)nn12)N1CCOCC1	/	.	.	.	.	/
COc1ccc([C@@]2(O)c3c(ccc(CC=C(C)C)c3O)NC(=O)[C@@H]2OC)cc1	.	.	.	?	.	?
COc1ccc(C(=O)NCC(=O)OCC(=O)NC2CCCCCC2)cc1	/	.	.	.	/	/
COc1cc(OC)nc(-n2ncc(Br)c(Br)c2=O)n1	4.5µM	?	?	?	?	2.2µM
Cc1cc(C(=O)NC2CCCc3c2cnn3-c2ccc(C)c(C)c2)no1 (stereo not given)	.	?	.	.	.	?
CC(C)Cc1c2c([nH]c(=S)c1C#N)CCCC2	?	.	.	.	.	6.3µM
O=C(NCc1ccccn1)C12CC3CC(CC(C3)C1)C2	.	.	.	.	.	.
CCN(CC)CCNC(=O)c1ccc(NS(C)(=O)=O)cc1	/	/	/	/	.	/
NCC(O)COCCC12CC3CC(CC(C3)C1)C2 (stereo not given)	.	.	.	.	.	.
SMILES	Gal4-VP16 FLuc	uPA surface inh	a7 integrin act	BCR signal inh	Mito fusion act	RORg inh
CCN(CC)S(=O)(=O)c1ccc(C(=O)NC(=S)N(CCC#N)Cc2cccnc2)cc1	11.2µM	.	.	.	.	3.55µM
S=C(c1cn(CCOc2cccc3ccccc23)c2ccccc12)N1CCCC1	?	.	.	.	.	11.2µM
C=C(C)COc1ccc(-c2[nH]ncc2-c2ccc(Br)cc2)c(O)c1	10µM	.	.	?	.	7.9µM
Cc1c(C(=O)N2CCCC2)oc2c1-c1nn(CC(=O)NCCCOC(C)C)cc1CC2	.	.	.	.	.	.
Cc1cc(C)c2c(c1)/C(=C/C(=O)c1ccc(Br)s1)C(=O)N2	.	.	.[7.66 µM]	?	.	.
COc1ccc(C(=O)NC(=S)Nc2ccc(NC(=O)c3ccco3)cc2)cc1[N+](=O)[O-]	?	.	.	?	.	?
COc1ccc(S(=O)(=O)N(C)C)cc1NCC(=O)Nc1ccc(F)cc1F	.	.	.	.	.	.
OCCCNC(=S)Nc1ccc(Br)cc1Cl	.	.	.	.	.	.
O=C(CCCSc1nc2ccccc2s1)NC1=NCCS1	4.47µM	.	.	?	.	0.891µM
COc1cc(C(C(=O)NC2CCCCC2)N(C(=O)c2snc(C(N)=O)c2N)c2ccc(C)cc2)ccc1O (stereo not given)	.	/	7.94µM	?	.	.
CCCCC/C=C\C/C=C\C/C=C\C=C\[C@@H](O)CCCC(=O)O	.	/	/	/	/	.
CC(C)(C)C(=O)NC(=S)Nc1ccc(C(F)(F)F)cc1	?	.	.	.	.	4.5µM
CCCCCn1c(=S)[nH]c2cc(C(=O)N3CCN(C(=O)OCC)CC3)ccc2c1=O	?	.	.	.	.	?
CCn1c(NC(=O)c2ccc(COc3ccc(C)cc3[N+](=O)[O-])o2)nc2ccccc21	5µM	/	.	.	.	2.2µM
CCCCNc1nc(C)nc2c1nc(-c1ccccc1)n2C1CCN(Cc2ccccc2)C1 (stereo not given)	.	/	/	/	/	11µM
O=c1c2ccccc2[nH]c2ccccc12	20µM	.	.	.	?	?
C/C=C/Cn1c(N2CCCCCC2)nc2c1c(=O)[nH]c(=O)n2C	.	.	.	.	.	.[10 µM]
CC(=O)N(C)C1=C(N2CCOCC2)C(=O)c2ccccc2C1=O	?	/	.	?	.	8.91µM
COc1c2c(nc3ccccc13)O[C@H]([C@@](C)(O)CO)C2	.	/	/	/	/	.
CCOC(=O)c1oc2ccc(S(=O)(=O)n3nc(-c4ccccc4)cc3N)cc2c1C	11.2µM	?	.	?	.	.
OC1C=C2CCN3Cc4cc5c(cc4C(C1O)C23)OCO5 (stereo not given)	11µM	/	/	/	/	?
O=C(Nc1nc2ccccc2s1)c1ccccc1[N+](=O)[O-]	.	.	.	?	.	?
CCCCC(=O)NNC(=S)NC(=O)c1ccc([N+](=O)[O-])cc1	11µM	.	.	?	.	2.5µM
COc1ccccc1N1CCN(c2nc(-c3ccc(C)cc3)nc3ccccc23)CC1	/	/	/	.	/	/
CSc1nc2ccc3nc(NC(=O)C4COc5ccccc5O4)sc3c2s1 (stereo not given)	.	.	.	?	.	10µM
Cc1cccc(-n2ncc(C(=O)NC3CCCC3)c2C2CCN(C(=O)OC(C)(C)C)CC2)c1	.	.	.	.	.	.
COc1cc2nc(CN(C)Cc3ccc(SC)cc3)[nH]c(=O)c2cc1OC	.	.	.	.	.	.
COC(=O)[C@H]1[C@H]2CC3c4[nH]c5ccccc5c4CCN3C[C@@H]2CC[C@@H]1O (stereo not given in full)	.	/	/	/	/	.
CN(c1ccccc1)S(=O)(=O)c1ccc(C(=O)Nc2ccncc2)cc1	/	.	.	.	.	/
CCN(CC)C(=O)C(=O)N/N=C/c1ccc(F)cc1	.	.	.	?	.	.
